# Data as given in ChEMBL document CHEMBL2218924, “A broad activity screen in support of a chemogenomic map for kinase signalling research and drug discovery” (Biochem J, 2013).
# Assays:
# [1] = target: Tyrosine-protein kinase SYK (Homo sapiens) (UniProt P43405); settings: at 10 µM
# [2] = target: T1, Mitogen-activated protein kinase kinase kinase 7 (Homo sapiens) (UniProt O43318); settings: at 1 µM
# T1 sequence (whole entry): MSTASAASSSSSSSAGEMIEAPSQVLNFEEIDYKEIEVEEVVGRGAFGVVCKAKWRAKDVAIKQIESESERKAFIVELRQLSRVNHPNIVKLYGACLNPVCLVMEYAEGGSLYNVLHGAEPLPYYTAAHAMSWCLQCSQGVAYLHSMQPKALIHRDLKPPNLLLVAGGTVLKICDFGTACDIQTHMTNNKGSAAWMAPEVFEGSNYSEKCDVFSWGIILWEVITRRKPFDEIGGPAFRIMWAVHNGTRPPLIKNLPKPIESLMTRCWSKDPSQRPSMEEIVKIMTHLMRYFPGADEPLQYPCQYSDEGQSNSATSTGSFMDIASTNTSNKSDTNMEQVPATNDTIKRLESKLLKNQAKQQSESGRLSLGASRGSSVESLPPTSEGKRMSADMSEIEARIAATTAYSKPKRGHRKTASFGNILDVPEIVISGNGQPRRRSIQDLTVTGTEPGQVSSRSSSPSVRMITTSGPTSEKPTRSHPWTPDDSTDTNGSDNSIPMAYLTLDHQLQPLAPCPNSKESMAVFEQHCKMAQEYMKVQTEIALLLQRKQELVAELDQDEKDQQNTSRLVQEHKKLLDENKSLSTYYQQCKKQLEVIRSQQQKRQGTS
# [3] = target: T1, Mitogen-activated protein kinase kinase kinase 7 (Homo sapiens); settings: at 10 µM
# [4] = target: T2, Serine/threonine-protein kinase TAO1 (Homo sapiens) (UniProt Q7L7X3); settings: at 1 µM
# T2 sequence (whole entry): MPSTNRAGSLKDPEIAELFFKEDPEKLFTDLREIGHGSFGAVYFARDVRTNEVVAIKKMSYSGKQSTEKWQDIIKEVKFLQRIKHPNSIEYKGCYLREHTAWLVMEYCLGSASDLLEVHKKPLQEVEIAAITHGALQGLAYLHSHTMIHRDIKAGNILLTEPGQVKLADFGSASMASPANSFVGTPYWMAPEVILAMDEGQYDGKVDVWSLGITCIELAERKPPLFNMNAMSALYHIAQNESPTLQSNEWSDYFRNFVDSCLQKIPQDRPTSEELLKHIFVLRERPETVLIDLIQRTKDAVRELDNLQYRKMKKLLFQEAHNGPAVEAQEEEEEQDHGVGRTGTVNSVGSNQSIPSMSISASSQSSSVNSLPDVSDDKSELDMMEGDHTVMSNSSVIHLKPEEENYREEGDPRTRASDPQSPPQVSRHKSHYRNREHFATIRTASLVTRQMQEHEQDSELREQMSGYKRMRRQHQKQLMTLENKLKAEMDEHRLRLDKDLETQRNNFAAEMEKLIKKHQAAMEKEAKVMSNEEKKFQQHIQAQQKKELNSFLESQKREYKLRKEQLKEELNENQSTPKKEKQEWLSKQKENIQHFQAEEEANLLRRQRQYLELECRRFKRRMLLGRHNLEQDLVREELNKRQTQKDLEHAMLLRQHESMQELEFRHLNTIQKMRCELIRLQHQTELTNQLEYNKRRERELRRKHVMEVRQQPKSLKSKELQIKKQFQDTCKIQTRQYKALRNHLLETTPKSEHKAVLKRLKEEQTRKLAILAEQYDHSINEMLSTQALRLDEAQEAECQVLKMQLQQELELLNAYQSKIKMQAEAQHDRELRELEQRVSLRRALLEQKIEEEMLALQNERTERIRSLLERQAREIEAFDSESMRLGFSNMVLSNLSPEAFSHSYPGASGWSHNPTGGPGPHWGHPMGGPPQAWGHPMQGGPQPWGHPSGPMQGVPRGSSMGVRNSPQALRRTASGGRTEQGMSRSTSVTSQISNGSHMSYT
# [5] = target: T2, Serine/threonine-protein kinase TAO1 (Homo sapiens); settings: at 10 µM
# [6] = target: T3, Serine/threonine-protein kinase TAO2 (Homo sapiens) (UniProt Q9UL54); settings: at 1 µM
# T3 sequence (whole entry): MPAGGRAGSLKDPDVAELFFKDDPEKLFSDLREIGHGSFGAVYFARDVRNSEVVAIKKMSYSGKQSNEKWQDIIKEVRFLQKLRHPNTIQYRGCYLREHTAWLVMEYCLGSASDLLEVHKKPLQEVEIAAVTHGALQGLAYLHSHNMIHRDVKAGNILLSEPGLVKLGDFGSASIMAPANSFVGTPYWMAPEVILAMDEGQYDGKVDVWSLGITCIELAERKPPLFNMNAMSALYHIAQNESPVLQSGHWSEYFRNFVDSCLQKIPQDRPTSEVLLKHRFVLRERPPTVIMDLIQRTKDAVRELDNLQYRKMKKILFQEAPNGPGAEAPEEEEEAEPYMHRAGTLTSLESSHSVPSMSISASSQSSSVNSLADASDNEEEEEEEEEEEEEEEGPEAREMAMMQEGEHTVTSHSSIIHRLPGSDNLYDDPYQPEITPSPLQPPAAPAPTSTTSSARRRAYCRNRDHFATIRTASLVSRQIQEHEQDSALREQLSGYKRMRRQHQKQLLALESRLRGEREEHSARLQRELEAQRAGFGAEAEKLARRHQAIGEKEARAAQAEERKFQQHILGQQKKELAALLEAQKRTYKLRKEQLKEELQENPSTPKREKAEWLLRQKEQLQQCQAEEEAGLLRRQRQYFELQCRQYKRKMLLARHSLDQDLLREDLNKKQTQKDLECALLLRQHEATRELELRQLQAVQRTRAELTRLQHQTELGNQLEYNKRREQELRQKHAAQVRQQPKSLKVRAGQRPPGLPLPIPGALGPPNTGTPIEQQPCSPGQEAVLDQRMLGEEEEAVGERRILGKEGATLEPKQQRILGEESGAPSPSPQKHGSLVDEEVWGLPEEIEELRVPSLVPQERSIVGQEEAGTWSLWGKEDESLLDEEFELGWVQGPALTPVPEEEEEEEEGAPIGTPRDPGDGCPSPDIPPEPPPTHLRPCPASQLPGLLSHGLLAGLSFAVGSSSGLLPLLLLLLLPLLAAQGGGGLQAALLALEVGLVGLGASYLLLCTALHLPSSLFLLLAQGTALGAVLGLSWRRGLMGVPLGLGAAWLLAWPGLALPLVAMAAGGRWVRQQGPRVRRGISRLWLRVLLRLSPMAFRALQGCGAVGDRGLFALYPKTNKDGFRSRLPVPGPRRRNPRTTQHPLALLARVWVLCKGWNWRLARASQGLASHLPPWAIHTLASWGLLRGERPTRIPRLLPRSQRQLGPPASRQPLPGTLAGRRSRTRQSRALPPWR
# [7] = target: T3, Serine/threonine-protein kinase TAO2 (Homo sapiens); settings: at 10 µM
# [8] = target: T4, Serine/threonine-protein kinase TAO3 (Homo sapiens) (UniProt Q9H2K8); settings: at 1 µM
# T4 sequence (whole entry): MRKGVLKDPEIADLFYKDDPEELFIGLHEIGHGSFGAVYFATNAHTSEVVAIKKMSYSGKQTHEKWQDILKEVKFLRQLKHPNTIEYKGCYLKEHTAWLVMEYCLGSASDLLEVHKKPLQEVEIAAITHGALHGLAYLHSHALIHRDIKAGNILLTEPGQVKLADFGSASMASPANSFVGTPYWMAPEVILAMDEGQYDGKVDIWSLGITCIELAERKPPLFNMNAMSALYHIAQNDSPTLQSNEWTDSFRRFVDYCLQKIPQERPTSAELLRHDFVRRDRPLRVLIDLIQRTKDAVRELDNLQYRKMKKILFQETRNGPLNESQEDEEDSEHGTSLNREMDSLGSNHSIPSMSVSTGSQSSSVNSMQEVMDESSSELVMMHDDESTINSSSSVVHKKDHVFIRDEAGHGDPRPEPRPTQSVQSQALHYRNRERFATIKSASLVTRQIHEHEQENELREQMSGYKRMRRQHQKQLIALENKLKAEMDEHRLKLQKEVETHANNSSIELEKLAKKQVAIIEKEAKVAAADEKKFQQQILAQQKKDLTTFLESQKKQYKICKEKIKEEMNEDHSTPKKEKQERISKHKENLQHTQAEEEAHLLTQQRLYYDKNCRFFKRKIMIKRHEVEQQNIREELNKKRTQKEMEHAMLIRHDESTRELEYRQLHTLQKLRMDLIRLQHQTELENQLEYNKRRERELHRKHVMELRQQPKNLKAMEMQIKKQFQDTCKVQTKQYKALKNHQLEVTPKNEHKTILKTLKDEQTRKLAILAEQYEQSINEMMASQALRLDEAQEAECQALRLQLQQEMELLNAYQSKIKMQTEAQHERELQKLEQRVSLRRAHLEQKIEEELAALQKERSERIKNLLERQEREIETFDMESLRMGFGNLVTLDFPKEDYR
# [9] = target: T4, Serine/threonine-protein kinase TAO3 (Homo sapiens); settings: at 10 µM
# [10] = target: T5, Serine/threonine-protein kinase TBK1 (Homo sapiens) (UniProt Q9UHD2); settings: at 1 µM
# T5 sequence (whole entry): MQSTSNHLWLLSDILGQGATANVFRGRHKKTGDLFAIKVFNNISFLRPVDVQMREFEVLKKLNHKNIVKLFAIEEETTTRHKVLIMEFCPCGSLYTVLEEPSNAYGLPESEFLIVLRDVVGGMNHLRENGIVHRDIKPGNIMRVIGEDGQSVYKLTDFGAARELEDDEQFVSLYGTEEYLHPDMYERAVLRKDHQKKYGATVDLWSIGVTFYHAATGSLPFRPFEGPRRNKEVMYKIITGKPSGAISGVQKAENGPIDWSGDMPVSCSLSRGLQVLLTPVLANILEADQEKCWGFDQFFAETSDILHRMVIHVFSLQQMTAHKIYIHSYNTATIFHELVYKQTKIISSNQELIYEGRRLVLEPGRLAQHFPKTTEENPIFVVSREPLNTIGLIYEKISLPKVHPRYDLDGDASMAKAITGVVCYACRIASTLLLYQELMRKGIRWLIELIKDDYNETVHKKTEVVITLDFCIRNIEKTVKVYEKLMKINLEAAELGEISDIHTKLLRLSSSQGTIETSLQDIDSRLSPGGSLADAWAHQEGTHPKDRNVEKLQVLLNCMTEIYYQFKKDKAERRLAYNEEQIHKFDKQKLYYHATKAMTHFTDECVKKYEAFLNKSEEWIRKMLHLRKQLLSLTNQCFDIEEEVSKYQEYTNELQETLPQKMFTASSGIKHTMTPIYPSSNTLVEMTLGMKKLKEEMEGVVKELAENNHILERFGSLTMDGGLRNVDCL
compound,measurement,setting,value
O=C1NC(=O)c2c1c1c3ccccc3[nH]c1c1[nH]c3cc(Br)ccc3c21,residual activity,[1],79%
same,residual activity,[2],94%
same,residual activity,[3],84%
same,residual activity,[4],92%
same,residual activity,[5],92%
same,residual activity,[6],103%
same,residual activity,[7],92%
same,residual activity,[8],93%
same,residual activity,[9],94%
same,residual activity,[10],75%
